Laboratory results taken from PubChem BioAssay AID651843 (National Center for Advancing Translational Sciences (NCATS), 2012).
This is one part of the list. Inconclusive results are not listed. Activity calls are given as the source filed them. The call rests on the fitted dose curve; in most records, active means well fitted inhibition curve with a large enough effect; inconclusive means small, poorly fitted or top-dose-only effect; inactive means no such curve, though single readings can be large or run the other way.

Assay: qHTS Assay for Inhibitors of MBNL1-poly(CUG) RNA binding: Counterscreen HTRF assay
Conditions: His-Menin/biotin-MLL peptide TR-FRET counterscreen; series mostly up to 57.6 µM
Description: NIH Chemical Genomics Center [NCGC] NIH Molecular Libraries Probe Production Centers Network [MLPCN] MLPCN Grant: R03 MH087421-01 Assay Submitter (PI): Charles Thornton NCGC Assay Overview: Expanded CTG repeats in the 3' untranslated region of the DM protein kinase (DMPK) gene causes type I myotonic dystrophy (DM1). DM1 is a multi-systemic disease with a prevalence of 1/7000. Clinical features include myotonia, progressive muscle weakness and wasting, cardiac arrhythmia, insulin resistance, hypersomnolence, cataracts, and other symptoms. The pathogenic effect of expanded CTG repeats stems from deleterious effects of the mutant transcript. CUGexp mRNA accumulates in nuclear foci and sequesters proteins of the muscleblind family, of which MBNL1 is the most common family member in skeletal muscles. […] This brings the terbium label within close proximity to XL665 to allow time-resolved fluorescence resonance energy transfer (TR-FRET). […]
This assay uses a ratiometric measurement of TR-FRET binding assay with His-Menin and Biotin-MLL peptide. […] (3) Add 1 ul of 0.22 ng/ul terbium labeled anti-His antibody (0.055 ng/ul final concentration) (4) Add 1 ul of 20 nM streptavidin-XL665 (5 nM final concentration) (5) Incubate 60 min at room temperature (6) Detect the assay plate in a EnVision plate reader (PerkinElmer) with Ex=340 nm, Em1=665 nm and Em2=545 nm.

SMILES | outcome
CCOC(=O)c1c(C)[nH]c2c1-c1ccccc1C(=O)C2=O | inactive
NCCC[C@H](N)CC(=O)N[C@H]1CNC(=O)[C@H]([C@H]2C[C@H](O)NC(N)=N2)NC(=O)/C(=C/NC(N)=O)NC(=O)[C@H](CO)NC(=O)[C@H](CO)NC1=O | inactive
